# Test results published in the supplement of paper PMC6897291.
# How the values were obtained:
# RIVA [1] = experiment: growth inhibition by drug plus 177Lu-lilotomab satetraxetan (1 - RLU/untreated control) (fraction); higher = stronger inhibition; conditions: 177Lu-lilotomab satetraxetan 0.5 ug/ml
# In short: (§1)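 RIVA or U-2932 cells were left untreated or pretreated for 18 h with a radiolabelled anti-CD37 antibody conjugate (~600 MBq/mg) at 0.5 µg/ml for RIVA or 1 µg/ml for U-2932. The cells were then washed and seeded at 3,000 cells/well on plates pre-printed with the Selleck Cambridge Cancer Compound library, dosed at 10/100 nM for RIVA and 10/1,000 nM for U-2932. From day 3, RealTime-Glo luminescence was read daily after 1 h at 37°C. Growth inhibition was taken as one minus RLU over the mean of the untreated no-drug wells, of which there were 48 per plate.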
# U-2932 [2] = experiment: growth inhibition by drug alone (1 - RLU/untreated control) (fraction); higher = stronger inhibition; conditions: 177Lu-lilotomab satetraxetan 0 ug/ml
# In short: as §1
# RIVA [3] = experiment: as above; conditions: 177Lu-lilotomab satetraxetan 0 ug/ml
# In short: as §1
# U-2932 [4] = experiment: growth inhibition by drug plus 177Lu-lilotomab satetraxetan (1 - RLU/untreated control) (fraction); higher = stronger inhibition; conditions: 177Lu-lilotomab satetraxetan 1 ug/ml
# In short: as §1
Compound,"growth inhibition by drug plus 177Lu-lilotomab satetraxetan (RIVA [1]; 100 nM, time (day): 5)","growth inhibition by drug plus 177Lu-lilotomab satetraxetan (RIVA [1]; 100 nM, time (day): 6)","growth inhibition by drug alone (U-2932 [2]; 10 nM, time (day): 3)","growth inhibition by drug alone (U-2932 [2]; 10 nM, time (day): 4)","growth inhibition by drug alone (U-2932 [2]; 10 nM, time (day): 5)","growth inhibition by drug alone (U-2932 [2]; 10 nM, time (day): 6)","growth inhibition by drug alone (U-2932 [2]; 1000 nM, time (day): 3)","growth inhibition by drug alone (U-2932 [2]; 1000 nM, time (day): 4)","growth inhibition by drug alone (U-2932 [2]; 1000 nM, time (day): 5)","growth inhibition by drug alone (U-2932 [2]; 1000 nM, time (day): 6)","growth inhibition by drug alone (RIVA [3]; 10 nM, time (day): 3)","growth inhibition by drug alone (RIVA [3]; 10 nM, time (day): 4)","growth inhibition by drug alone (RIVA [3]; 10 nM, time (day): 5)","growth inhibition by drug alone (RIVA [3]; 10 nM, time (day): 6)","growth inhibition by drug alone (RIVA [3]; 100 nM, time (day): 3)","growth inhibition by drug alone (RIVA [3]; 100 nM, time (day): 4)","growth inhibition by drug alone (RIVA [3]; 100 nM, time (day): 5)","growth inhibition by drug alone (RIVA [3]; 100 nM, time (day): 6)","growth inhibition by drug plus 177Lu-lilotomab satetraxetan (U-2932 [4]; 10 nM, time (day): 3)","growth inhibition by drug plus 177Lu-lilotomab satetraxetan (U-2932 [4]; 10 nM, time (day): 4)","growth inhibition by drug plus 177Lu-lilotomab satetraxetan (U-2932 [4]; 10 nM, time (day): 5)","growth inhibition by drug plus 177Lu-lilotomab satetraxetan (U-2932 [4]; 10 nM, time (day): 6)","growth inhibition by drug plus 177Lu-lilotomab satetraxetan (U-2932 [4]; 1000 nM, time (day): 3)","growth inhibition by drug plus 177Lu-lilotomab satetraxetan (U-2932 [4]; 1000 nM, time (day): 4)","growth inhibition by drug plus 177Lu-lilotomab satetraxetan (U-2932 [4]; 1000 nM, time (day): 5)","growth inhibition by drug plus 177Lu-lilotomab satetraxetan (U-2932 [4]; 1000 nM, time (day): 6)","growth inhibition by drug plus 177Lu-lilotomab satetraxetan (RIVA [1]; 10 nM, time (day): 3)","growth inhibition by drug plus 177Lu-lilotomab satetraxetan (RIVA [1]; 10 nM, time (day): 4)","growth inhibition by drug plus 177Lu-lilotomab satetraxetan (RIVA [1]; 10 nM, time (day): 5)","growth inhibition by drug plus 177Lu-lilotomab satetraxetan (RIVA [1]; 10 nM, time (day): 6)","growth inhibition by drug plus 177Lu-lilotomab satetraxetan (RIVA [1]; 100 nM, time (day): 3)","growth inhibition by drug plus 177Lu-lilotomab satetraxetan (RIVA [1]; 100 nM, time (day): 4)"
CN1CCN(c2cccc(Nc3nc4c(-c5ccc(S(C)(=O)=O)cc5)cccn4n3)c2)CC1,0.425,0.401,–,–,–,–,–,–,–,–,–,–,–,–,–,–,–,–,–,–,–,–,–,–,–,–,–,–,–,–,–,–
Nc1ccc(-c2ccc3ncc4ccc(=O)n(-c5cccc(C(F)(F)F)c5)c4c3c2)cn1 [Torin 2],0.881,0.887,0.465,0.318,0.24,0.244,0.937,0.963,0.974,0.981,0.402,0.267,0.158,-0.141,0.769,0.804,0.808,0.781,0.305,0.238,0.247,0.312,0.953,0.97,0.98,0.986,0.613,0.549,0.527,0.515,0.838,0.874
CNC(=O)c1cc(Oc2ccc(NC(=O)Nc3cc(C(C)(C)C)nn3-c3ccc4ncccc4c3)c(F)c2)ccn1 [DCC-2036 (Rebastinib)],0.626,0.633,0.0874,0.0635,0.096,-0.234,0.0869,0.114,0.104,0.0187,-0.0575,0.00723,-0.0883,-0.395,-0.428,-0.203,-0.231,-0.405,0.0343,0.0699,0.117,0.132,0.0878,0.127,0.208,0.293,0.44,0.57,0.586,0.613,0.486,0.607
O=C(NOC[C@H](O)CO)c1ccc(F)c(F)c1Nc1ccc(I)cc1F,0.512,0.467,0.189,0.198,0.0482,0.0357,0.152,0.19,0.102,0.0951,0.198,0.141,0.026,-0.212,0.191,0.122,0.0195,-0.189,0.138,0.163,0.15,0.218,0.162,0.231,0.189,0.269,0.487,0.514,0.508,0.496,0.552,0.532
